Laboratory results from PubChem BioAssay (Tox21).
Records with an inconclusive call do not appear. A call without a number means that no potency is given here. Activity calls are given as the source filed them. Unless noted, calls come from the whole dose curve.

Tests used:
[1] = qHTS assay to identify small molecule antagonists of the vitamin D receptor (VDR) signaling pathway - cell viability counter screen (AID 743225; active = well fitted curve in the direction sought with a large enough effect in the repeat runs; an effect the other way counts as inactive or inconclusive; note: nearly all actives have a fitted effect of over 50% in size; note: potency is the fitted concentration of half-maximal effect)
Procedure, shortened: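 Compounds were pinned onto VDR-bla HEK 293T cells together with 1-alpha,25-dihydroxyvitamin D3 at 3 nM final. After 16 h at 37C and 5% CO2 plus the reporter readout, cell viability was measured by CellTiter-Glo luminescence (30 min, room temperature).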

[2] = qHTS assay to identify small molecule agonists of the NFkB signaling pathway (AID 1159509; active = well fitted curve in the direction sought with a large enough effect in the signal ratio in the repeat runs, not every such curve was filed as active; the % refers to the signal ratio; note: series mostly up to about 61 µM)
Procedure, shortened: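 After overnight attachment, reporter cells received test compounds, DMSO or positive controls and were incubated 5 hr at 37 C. FRET substrate was then added for 1.5 hr at room temperature before dual-emission fluorescence reading.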

[3] = qHTS assay to identify small molecule agonists of the NFkB signaling pathway - cell viability counter screen (AID 1159515); note: nearly all actives have a fitted effect of over 55% in size; note: potency is the fitted concentration of half-maximal effect
Procedure, shortened: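 Using the same wells as the NFkB reporter read, ME-180 NFkB-bla cells given compounds for 5 hr were assessed for viability via CellTiter-Glo, with luminescence taken after a 30 min room-temperature incubation.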

[4] = qHTS assay to identify small molecule agonists of the endoplasmic reticulum stress response signaling pathway (AID 1159516; active = well fitted activation curve with a large enough effect in the signal ratio in the repeat runs, not every such curve was filed as active; the % refers to the signal ratio)
Procedure, shortened: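 An ESRE-bla HeLa cell assay: compounds were pin-transferred from DMSO onto overnight-plated cells and left 5 hr at 37 C. Substrate was then loaded for 2 hr at room temperature before reading fluorescence at 460 nm and 530 nm.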

[5] = target: Nuclear receptor ROR-gamma (Homo sapiens) (UniProt P51449); assay: qHTS assay to identify small molecule antagonists of the retinoid-related orphan receptor gamma (ROR-gamma) signaling pathway (AID 1159521; active = well fitted curve in the direction sought with a large enough effect in the repeat runs; an effect the other way counts as inactive or inconclusive; note: nearly all actives have a fitted effect of over 50% in size; note: potency is the fitted concentration of half-maximal effect)
Procedure, shortened: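 Test compounds were applied to Tet-on RORγ CHO cells 2 h ahead of doxycycline hyclate (1 uM final). Luciferase reporter activity was quantified by luminescence after 16 h at 37 C and 5% CO2.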

[6] = qHTS assay to identify small molecule agonists of the AP-1 signaling pathway - cell viability counter screen (AID 1159525); note: nearly all actives have a fitted effect of over 55% in size; note: potency is the fitted concentration of half-maximal effect
Procedure, shortened: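 Luminescent ATP readout (Cell Titer Glo, 30 min RT), normalised to DMSO and tetra n-octyl ammonium bromide controls. Cells were ME-180 AP-1-bla in 0.5% dialyzed FBS Opti-MEM, with a 5 h, 37 °C compound exposure.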

[7] = qHTS assay to identify small molecule agonists of the AP-1 signaling pathway (AID 1159526)
[8] = target: Retinoic acid receptor RXR-alpha (Homo sapiens) (UniProt P19793); assay: qHTS assay to identify small molecule agonists of the RXR signaling pathway (AID 1159527); note: nearly all actives have a fitted effect of over 35% in size
Procedure, shortened: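 Using 9-cis retinoic acid as the reference agonist, chemicals were tested in HEK 293T cells […] for 16 hr; substrate loading lasted 2 hr at room temperature.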

[9] = qHTS assay to identify small molecule antagonists of the retinoid-related orphan receptor gamma (ROR-gamma) signaling pathway - cell viability counter screen (AID 1159520; active = well fitted curve in the direction sought with a large enough effect in the repeat runs; an effect the other way counts as inactive or inconclusive; note: nearly all actives have a fitted effect of over 50% in size; note: potency is the fitted concentration of half-maximal effect)
Procedure, shortened: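 Cytotoxicity was read from cellular ATP (CellTiter-Glo luminescence) after 16 hr at 37 C with 1 uM doxycycline induction. The inducer was added 2 hr after compound transfer to Tet-on ROR gamma CHO cells.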

[10] = qHTS assay to identify small molecule agonists of the endoplasmic reticulum stress response signaling pathway - cell viability counter screen (AID 1159517);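 note: HeLa cells carrying an ER stress response element beta-lactamase reporter; series mostly up to about 61 µM; nearly all actives have a fitted effect of over 50% in size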
Procedure, shortened: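 Cells, HeLa ESRE-bla; density, 1,500/well; dosing, 5 hr at 37 C, 5% CO2; readout, CellTiter-Glo luminescence after 30 min RT.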

Sequence of Retinoic acid receptor RXR-alpha (Homo sapiens) (P19793 whole entry, looked up): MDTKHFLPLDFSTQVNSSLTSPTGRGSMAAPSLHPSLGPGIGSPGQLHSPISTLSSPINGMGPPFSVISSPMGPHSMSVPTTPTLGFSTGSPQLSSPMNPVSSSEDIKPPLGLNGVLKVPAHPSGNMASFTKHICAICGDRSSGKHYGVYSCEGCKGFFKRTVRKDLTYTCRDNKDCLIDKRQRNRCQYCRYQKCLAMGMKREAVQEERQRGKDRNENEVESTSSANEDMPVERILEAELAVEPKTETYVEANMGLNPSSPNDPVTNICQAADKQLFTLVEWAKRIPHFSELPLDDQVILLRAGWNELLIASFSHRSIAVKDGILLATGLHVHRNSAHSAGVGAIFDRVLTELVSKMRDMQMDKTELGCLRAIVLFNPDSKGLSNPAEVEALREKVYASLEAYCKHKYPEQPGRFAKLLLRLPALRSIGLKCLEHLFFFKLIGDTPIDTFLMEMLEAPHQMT

| Structure (SMILES) | Potency [1] | outcome [2] | Potency [3] | Potency [4] | Potency [5] | Potency [6] | outcome [7] | Potency [8] | Potency [9] | Potency [10] |
| --- | --- | --- | --- | --- | --- | --- | --- | --- | --- | --- |
| CC1CCc2nccnc21 (configuration not stated) | inactive | inactive | inactive | inactive | inactive | inactive | inactive | – | – | – |
| CC(C)CC(O)CC(C)C | inactive | inactive | inactive | inactive | inactive | inactive | inactive | inactive | – | – |
| Cc1c(C2(c3cc(Br)c(O)c(Br)c3C)OS(=O)(=O)c3ccccc32)cc(Br)c(O)c1Br | inactive | inactive | 37.7 µM (active) | inactive | 5.93 µM (active) | – | inactive | – | 3.74 µM (active) | – |
| BrC(Br)C(Br)Br | inactive | inactive | inactive | inactive | inactive | inactive | inactive | inactive | – | – |
| CCCCCCC(CO)CCCC (configuration not stated) | inactive | inactive | inactive | inactive | inactive | – | – | inactive | inactive | – |
| O=C(NS(=O)(=O)/C=C/c1ccccc1)c1ccc(F)cc1Cl | inactive | inactive | inactive | inactive | inactive | inactive | inactive | – | – | – |
| CC(=O)OCC1=C(C(=O)O)N2C(=O)[C@@H](NC(=O)CSc3ccncc3)[C@H]2SC1 | inactive | inactive | inactive | inactive | inactive | inactive | – | inactive | – | – |
| CC(=O)Oc1cccc(O)c1 | inactive | inactive | inactive | inactive | inactive | inactive | inactive | inactive | – | – |
| CC(=O)NNC(C)=O | – | inactive | inactive | inactive | – | inactive | inactive | inactive | inactive | – |
| CCCCCCCC(=O)Oc1c(Br)cc(C#N)cc1Br | – | inactive | inactive | inactive | 48.4 µM (active) | inactive | inactive | – | – | – |
| Cc1ccc(Nc2c(F)cccc2Cl)c(CC(=O)O)c1 | inactive | inactive | inactive | inactive | inactive | inactive | inactive | inactive | – | – |
| CN=C(N)NC(=O)Nc1c(C)cccc1C | inactive | inactive | inactive | inactive | inactive | inactive | inactive | inactive | – | – |
| COC(=O)C1=C(C)NC(C)=C(C(=O)OC(C)(C)CN(C)CCC(c2ccccc2)c2ccccc2)C1c1cccc([N+](=O)[O-])c1 (configuration not stated) | inactive | inactive | inactive | inactive | 11.9 µM (active) | – | inactive | – | – | – |
| C=CC(=O)NC(C)C | inactive | inactive | inactive | inactive | – | inactive | inactive | – | inactive | – |
| CCOC(=O)C(C)O (configuration not stated) | inactive | inactive | inactive | inactive | inactive | inactive | inactive | – | – | – |
| Cc1cc([N+](=O)[O-])ccc1N | inactive | inactive | inactive | inactive | – | – | inactive | – | inactive | – |
| CCCCCCCC(=O)OCCCCCC | inactive | inactive | inactive | – | inactive | inactive | inactive | inactive | inactive | inactive |
| SCCc1cnccn1 | inactive | inactive | inactive | – | inactive | inactive | inactive | inactive | inactive | inactive |
| CC(C)c1ccc(C(=O)N=C(N)N)cc1S(C)(=O)=O | inactive | inactive | inactive | – | inactive | inactive | inactive | – | inactive | inactive |
| CC(C)(C)S | inactive | inactive | inactive | – | inactive | inactive | inactive | inactive | inactive | inactive |
| CNS(=O)(=O)c1cc(C(=O)N2CCC(CCN3C4CCC3CC(n3c(C)nc5ccccc53)C4)(c3cccc(F)c3)CC2)c(Cl)cc1F (configuration not stated) | 13.8 µM (active) | inactive | 38.9 µM (active) | – | 7.7 µM (active) | 24.5 µM (active) | inactive | – | inactive | inactive |
